This excerpt belongs to a sample that is enriched for hits.
Cruzain inh Det = cruzain (T. cruzi) inhibition with detergent; 200,000 compounds, 0.43% hits; Potency, µM, actives largely listed as inhibitors; P25779; purified cruzain, Z-FR-AMC fluorescence, 0.01% Triton; AID 1478; note: nearly all actives have a fitted effect of over 40% in size
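Sodium acetate buffer (100 mM, pH 5.5) containing 5 mM DTT and 0.01% Triton X-100 hosted 1.5 nM cruzain and test compound for 15 min at room temperature. Cleavage of 2 uM Z-FR-AMC was then tracked by fluorescence.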
Cruzain noTriton = blocks cruzain activity in detergent-free assay; P25779; purified cruzain, Z-FR-AMC fluorescence, no detergent; Potency, µM, most hits filed as inhibitors; 200,000 compounds, 2.3% hits; note: nearly all actives have a fitted effect of over 40% in size
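Detergent-free condition (0.00005% Triton X-100) in acetate buffer pH 5.5 with DTT. 1.5 nM enzyme and compound were pre-mixed 15 min, then 2 uM Z-FR-AMC substrate added; reaction progress from fluorescence change between first and third reads (60 s).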
FBPA Giardia inh = Giardia lamblia aldolase inhibition; A8B2U2; purified Giardia FBPA; Potency, µM (top dose mostly 59.6 µM), actives largely listed as inhibitors; 290,000 compounds, 0.71% hits; AID 2451; note: nearly all actives have a fitted effect of over 55% in size
Target sequence (A8B2U2 whole entry, looked up): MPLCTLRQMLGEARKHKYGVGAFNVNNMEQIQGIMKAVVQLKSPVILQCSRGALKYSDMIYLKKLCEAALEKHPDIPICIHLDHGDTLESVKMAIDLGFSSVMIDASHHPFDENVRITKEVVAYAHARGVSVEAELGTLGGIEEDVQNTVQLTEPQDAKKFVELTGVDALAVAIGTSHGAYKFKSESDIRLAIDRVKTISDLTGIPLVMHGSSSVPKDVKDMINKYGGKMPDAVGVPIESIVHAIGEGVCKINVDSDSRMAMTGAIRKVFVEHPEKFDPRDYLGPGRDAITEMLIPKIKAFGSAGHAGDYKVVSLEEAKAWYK
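40 nM FBPA preincubated 10 min at RT with compound (up to 57.5 uM final), then substrate plus GAPDH/TPI/NAD/arsenate coupling and diaphorase/resazurin added. Fluorescence read after 20 min at RT, 525/598 nm.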
Hits are given with their value; 0 = inactive; ? = inconclusive; - = no result given; ! = not active in a repeat; [ ] = another dose, or the depositor's remark. Calls come from the whole dose curve; as a rule, active = well fitted curve in the direction sought with a large enough effect; inconclusive = small, poorly fitted or top-dose-only effect, or another doubt; inactive = no such curve, though single readings can be large; an effect the other way counts as inactive or inconclusive.

SMILES	Cruzain inh Det	Cruzain noTriton	FBPA Giardia inh
COc1ccc(C(=S)N2CCNCC2)cc1	0	0	0
CC(=O)Nc1ccc(NC(=O)c2ccc(COc3ccc4c(C)cc(=O)oc4c3)cc2)cc1	0	0	0
Cc1cccc(C)c1NC(=O)c1sc(-n2nc(C)c(Cc3ccccc3)c2C)nc1C	0	0	-
C#CCn1c(=O)c2c(nc(/C=C/c3cccc(OC)c3)n2C)n(CCCO)c1=O	-	-	0
COC(=O)c1ccc(C23CC4(C2)[C@H](CN(Cc2ccc(-c5ccccc5)cc2)[C@@H]4c2ccccc2)C3c2ccc(Cl)nc2)cc1 (stereo not given in full)	0	16µM	0
CC(C)(C)C1CCc2c(sc(NC(=O)Cn3nnc(-c4cccc(C(F)(F)F)c4)n3)c2C#N)C1 (stereo not given)	0	0	-
COC(=O)c1ccccc1S(=O)(=O)N1CCc2nc(-c3ccc(OC)cc3C)c3c(c2C1)CO[C@@H](c1ccccc1)C3	-	-	0[12.9 µM]
Cc1cc(C)nc(Nc2ccc(N3CCOCC3)cc2)n1	0	?	0
COc1ccc(NC(=O)COC(=O)/C=C/C(=O)OCC(=O)Nc2ccc(OC)c(Cl)c2)cc1Cl	0	25µM	0
CCc1ccc(-n2c(=O)c3ccccc3n3c(=S)[nH]nc23)cc1	-	-	0
Cc1cccc(NS(=O)(=O)c2ccc3[nH]c4c(c3c2)CCCCCC4)c1	0	0	-
COc1cc(NC(=O)COC(=O)CNS(=O)(=O)c2ccc(F)c(F)c2F)cc(OC)c1	28.2µM	25.1µM	0
COc1cc(NC(=O)C(Cc2ccccc2)NS(=O)(=O)c2cccc3nsnc23)cc(OC)c1 (stereo not given)	0	0	-
CCCCOc1ccc(S(=O)(=O)NC(=O)NCc2ccc(OCCC)cc2)cc1	0	25.1µM	0
O=C(Cc1ccc(S(=O)(=O)N2CCCC2)s1)Nc1nc2c(s1)CCCC2	0	20µM	0
CCCCOc1ccc(CNC(=O)NS(=O)(=O)c2ccc(OCC(C)C)cc2)cc1	0	7.94µM	0
C[C@@]12CC[C@H](O[C@@H]3O[C@H](CO)[C@@H](O)[C@H](O)[C@@H]3O)C[C@@H]1CC[C@H]1[C@H]2CC[C@@]2(C)[C@@H](C3=CCOC3=O)CC[C@]12O	0	0	-
COc1ccc(-c2nc(C)c(CCNC(=O)C(=O)Nc3cc(C)cc(C)c3)s2)cc1OC	0	0	-
COc1ccc2c(c1)Cc1sc(NC(=O)c3cccc(Cl)c3)nc1-2	0	0	-
CCOC(=O)CCN1C(=O)[C@H]2[C@H]3[C@H](O)[C@H](O)C/C(=N/NC(=O)OCC)[C@H]3CC[C@@H]2C1=O	-	-	0[12.9 µM]
CCOc1ccc(NC(=O)CC2C(=O)N(c3ccccc3)C(=O)N2C2CCCCC2)cc1 (stereo not given)	0	0	-
COc1ccc(/C=C(\C#N)C(N)=O)c(OC)c1	0	0	-
Cc1cccc(C)c1NC(=O)CSc1nccn1C	0	0	-
COc1ccc(CNc2ccnc(-c3ccccc3CN(C)C)n2)c(OC)c1	0	0	0
COc1nc(Nc2cccc(F)c2)nc(OC)n1	-	-	0
SMILES	Cruzain inh Det	Cruzain noTriton	FBPA Giardia inh
O=C(COc1ccc2oc(-c3ccccc3)cc(=O)c2c1)Nc1ccccc1	0	32µM	0
Cc1ccc(N=Cc2cc(Br)cc(Cl)c2O)cc1	-	-	0
COc1cc2[nH]c3c(Cl)ncnc3c2cc1OC	0	0	0
COc1ccc(N=C2NC(=O)S/C2=C\c2ccc(N(C)C)cc2)cc1	0	?	0
COc1cccc(CNC(=O)CCc2c(C)nn(-c3ccc(N4CCOCC4)nn3)c2C)c1	0	0	-
C=CCCCC	0	0	-
Cc1cc(C(=O)Cn2nc(C(=O)O)c3ccccc3c2=O)c(C)n1-c1ccc(F)cc1	0	25µM	0
O=c1[nH]c2ccccc2c(O)c1O	-	-	4µM
O=C(CSc1ncnc2scc(-c3ccc(F)cc3)c12)c1ccc2c(c1)OCCO2	0	?	0
COc1ccc(Nc2nccc(-c3ccc(C#N)cc3)n2)cc1	-	-	0
Cc1ccc(Cn2c(SCC(C)C)nc3c2c(=O)[nH]c(=O)n3C)cc1	0	10µM	0
CCN(CC)S(=O)(=O)c1ccc(C(=O)NCCSc2c(-c3ccc(C)cc3)[nH]c3ccccc23)cc1	0	25.1µM	-
CCOC(=O)c1sc(NC(=O)/C=C/c2c(F)cccc2Cl)nc1C	0	12.6µM	0
Cc1cc(C)c(NC(=O)COC(=O)/C=C/c2cccc(C(F)(F)F)c2)c(C)c1	0	0	0
O=C(Nc1ccc(OCc2ccccc2)cc1)c1cccc([N+](=O)[O-])c1	0	0	0
COC(=O)c1c(NC(=O)CN2C(=O)c3ccccc3C2=O)sc(Cc2ccc3c(c2)OCO3)c1C	0	10µM	0
O=C(Nc1ccc2c(c1)OCO2)[C@@H]1[C@@H]2C(=O)N(C3CCCCC3)C(=O)[C@@H]2C2c3ccccc3C=CN21 (stereo not given in full)	0	20µM	?
CC(=O)Nc1sc2c(c1C#N)CCC2	-	-	0
O=C(NCc1ccccn1)c1c(Cl)cccc1Cl	0	0	0
Cc1ccc(/C=C(\C#N)C(=O)Nc2cccc(Br)c2)o1	0	13µM	-
O=C(Nc1ccc(OC(F)(F)F)cc1)C(Cc1ccccc1)NS(=O)(=O)c1cccc2nsnc12 (stereo not given)	0	0	-
COc1ccc(-c2noc(N(c3ccc(F)c(Cl)c3)c3nc(-c4ccc(OC)c(OC)c4)no3)n2)cc1OC	0	0	-

Screening data: PubChem BioAssay, National Center for Advancing Translational Sciences (NCATS)
